# Measured values from PubChem BioAssay (NCATS).
# Where “and” joins values, the source holds several entries; their conditions need not be identical. Identical values can stand only once. Inconclusive results are not listed. Calls of active or inactive are those of the source. The call rests on the fitted dose curve; in most records, active means well fitted curve in the direction sought with a large enough effect; inconclusive means small, poorly fitted or top-dose-only effect, or another doubt; inactive means no such curve, though single readings can be large or run the other way.
# Assay: qHTS Assay for Identifying Gametocytocidal Compounds (AID 743244);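 on max response: actives lower the fluorescent signal which means gametocytes are killed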
# Conditions: P. falciparum 3D7 stage III-V gametocytes, alamarBlue, 72 h; max response: hits give low values
# How it was run: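 A resazurin-based viability read-out was applied to mature P. falciparum gametocytes: 72 h compound treatment, then 24 h dye incubation, with falling fluorescence signalling gametocytocidal effect.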
# On the % scale 0 is the no-effect control and ±100 the full control effect; potency means the concentration at half of the fitted maximal effect.
Structure (SMILES),Potency,max response
CC(=O)[C@]1(O)Cc2c(O)c3c(c(O)c2[C@@H](O[C@H]2C[C@H](N)[C@H](O)[C@H](C)O2)C1)C(=O)c1c(O)cccc1C3=O,5.62 µM (active),–
O=C(O)Cc1cccc(-c2cc(CCCCCCc3ccc(O[C@H]4O[C@H](CO)[C@@H](O)[C@H](O)[C@@H]4O)c(-c4cccc(CC(=O)O)c4)c3)ccc2O[C@H]2O[C@H](CO)[C@@H](O)[C@H](O)[C@@H]2O)c1,–,36.1% (inactive)
C=CCN1C(=O)C(CC(C)C)NC1=S (stereo not given),–,24.3% (inactive) and -10.7% (inactive)
CC(C(=O)O)c1ccc2c(c1)[nH]c1ccc(Cl)cc12 (stereo not given),–,3.15% (inactive)
Cc1onc(-c2c(F)cccc2Cl)c1C(=O)N[C@@H]1C(=O)N2[C@@H]1SC(C)(C)[C@@H]2C(=O)O,–,16.8% (inactive) and -3.16% (inactive)
Cc1nc2ccccc2n1Cc1ccc(Cl)cc1,–,3.69% (inactive)
C/C(=N\O)c1ccc(OCC(=O)N2CCCCC2)cc1,–,0.0539% (inactive)
CC1(C)C[C@@H]1C(=O)N/C(=C\CCCCSC[C@H](N)C(=O)O)C(=O)O,–,3.26% (inactive) and 5.48% (inactive)
CC1(C)[C@@H](O[C@H]2O[C@H](C(=O)O)[C@@H](O)[C@H](O)[C@H]2O[C@@H]2O[C@H](C(=O)O)[C@@H](O)[C@H](O)[C@H]2O)CC[C@]2(C)[C@H]3C(=O)C=C4[C@@H]5C[C@@](C)(C(=O)O)CC[C@]5(C)CC[C@@]4(C)[C@]3(C)CC[C@@H]12,–,1.42% (inactive) and -3.92% (inactive)
C#CC1(O)CC[C@H]2[C@@H]3CCC4=CCCC[C@@H]4[C@H]3CC[C@@]21C (stereo not given in full),–,18.8% (inactive)
Nc1c(CC(=O)O)cccc1C(=O)c1ccc(Br)cc1,–,4.37% (inactive)
CCCCCCCCCCCC(=O)[O][Sn]([CH2]CCC)([CH2]CCC)[O]C(=O)CCCCCCCCCCC,–,-1.72% (inactive)
Cc1[nH]cnc1CN1CCc2c(c3ccccc3n2C)C1=O,–,-6.58% (inactive)
CCOc1ccc2nc(S(N)(=O)=O)sc2c1,–,10.4% (inactive)
CC(=O)SCC(CC(=O)c1ccc(C)cc1)C(=O)O (stereo not given),–,17.7% (inactive)
O=C(/C=C/c1ccccc1)NCCO,–,7.68% (inactive)
Nc1ccc(C(=O)O)c(O)c1,–,1.29% (inactive)
CC[C@H]1OC(=O)[C@H](C)C(=O)[C@H](C)[C@@H](O[C@@H]2O[C@H](C)C[C@H](N(C)C)[C@H]2O)[C@](C)(OC)C[C@@H](C)C(=O)[C@H](C)[C@H]2N(CCCCn3cnc(-c4cccnc4)c3)C(=O)O[C@]12C,–,-5.82% (inactive) and 15.9% (inactive)
Clc1ccccc1-c1nc(-c2ccncc2)no1,–,20.9% (inactive)
CC(C(=O)O)c1ccc(C(=O)c2cccs2)cc1 (stereo not given),–,13.3% (inactive)
CC1(C)S[C@@H]2[C@H](NC(=O)[C@H](N)c3ccc(O)cc3)C(=O)N2[C@H]1C(=O)O,–,4.64% (inactive) and 10.7% (inactive)
c1ccc2sc(SN3CCOCC3)nc2c1,–,-2.78% (inactive)
O=C(O)Cc1ccc(-c2ccccc2)cc1,–,-0.327% (inactive)
COc1cc(/C=C/C(=O)N2CCN(CC(=O)N3CCCC3)CC2)cc(OC)c1OC,–,-1.2% (inactive)
N=C(N)N,–,-3.24% (inactive)
